This is an account of results in PubChem BioAssay AID463173 (ICCB-Longwood Screening Facility, Harvard Medical School, 2010).

About 1,700 (3.3%) of roughly 52,000 compounds were called active. The full list was thinned out, with actives kept by preference. Values without a mark were called inactive. No stated cut-off is given here; in the data, active means survival mostly below about 52% (no sharp cut-off); inactive means mostly above about 56%.

In this experiment the test system is Wild type. The experiment can be described thus: S. aureus survival, RN4220 and DeltatarO strains – OD600, teichoic acid synthesis inhibitors, primary screen (AID 463173). The conditions noted are these: S. aureus RN4220 wild type/DeltatarO growth, OD600, 18 h, hits give low values, screened at 18.75 µg/mL (by protocol).
Take `CCOC(=O)c1c(C)oc2nc(C)nc(N3CCN(c4ccccc4)CC3)c12`: the survival is 68%.

Consider `Cc1ccc(NC(=O)NC(C)c2c(-n3cccc3)sc(C)c2C)cc1F` (stereo unspecified), for which the survival was 74%. As for `O=C(CCSCc1ccc(Cl)cc1)NCc1ccc(F)cc1Cl`, the survival was 79%. As for `CCN(C(=O)C(=O)Nc1ccc2nc3n(c(=O)c2c1)CCCCC3)c1ccc(F)cc1`, the survival was 94%. Then `Cc1cccc(NC(=O)CN2C(=O)COc3ccc(S(=O)(=O)Nc4ccccc4)cc32)c1C`, with 123%; and `Cc1cc(C)c(C#N)c(NC2CCCCC2)n1`, with 92%; and `Cn1c(=O)c2c(nc(NCCc3ccccc3)n2Cc2ccc(Cl)cc2)n(C)c1=O`, with 74%. Then `CC(=O)Nc1c(C)nn(-c2ccccc2)c1N1CCC(C(=O)NCc2cccc(Cl)c2)CC1`, with 71%. With `CCN(C(=O)CSc1nc2ccccc2nc1Cc1ccc(F)cc1)c1cccc(C)c1` the figure was 88%. Take `COc1cccc(NC(=O)CSc2cc(C)c3ccccc3n2)c1`: the survival is 73%.

Regarding `Cc1c(Cl)cccc1NC(=O)c1cc2nc(-c3ccc4c(c3)OCO4)cc(C(F)(F)F)n2n1`, the survival is 76%. Regarding `O=C(Cn1cnc2onc(-c3ccc(F)cc3)c2c1=O)N1CCN(c2ccccc2F)CC1`, the survival is 71%. Regarding `COc1ccc(NC(=O)c2ccc(CNS(=O)(=O)c3ccc4c(c3)C(C)(C)C(=O)N4C)cc2)cc1`, the survival was 114%. With `O=C(CSc1c2c(nc3ccc(Cl)cc13)CCCC2)N1CCCCC1` the figure was 29%. Then `COc1ccccc1OCCSc1nc(-c2ccc(C(C)(C)C)cc2)nc2cc(=O)[nH]n12`, with 22%; and `CCOC(=O)C1=C(CN2CCN(c3ccccc3)CC2)NC(=O)NC1c1ccc(C)cc1` (stereo unspecified), with 127%; and `O=C(CSc1nnc(CNC(=O)c2ccccc2F)n1-c1ccccc1)Nc1ccccc1F`, with 66%. With `CCN(CC)CCCNC(=O)c1ccc2c(c1)N(Cc1c(F)cccc1Cl)C(=O)c1ccccc1S2` the figure was 139%; with `CCCCn1c(SCC(=O)c2ccccc2)nc2sc3c(c2c1=O)CCCC3`, 62%.

On to `Cc1sc(-n2cccc2)c(C(C)NC(=O)Nc2cccc(C(F)(F)F)c2)c1C` (stereo unspecified), for which the survival was 6% (active). Then `COc1ccc(CNC(=O)CCS(=O)(=O)c2ccc3c(c2)CC(C)N3C(=O)C2CC2)cc1` (stereo unspecified), with 76%. Then `COc1ccc(CCNC(=O)c2c[nH]n3c(=O)c(Cc4ccccc4Cl)c(C)nc23)cc1OC`, with 0% (active). In the case of `Cc1cc2c(cc1S(=O)(=O)N(C)CC(=O)Nc1cccc(C#N)c1)OCC(=O)N2`, the survival was -4% (active). Turning to `COc1ccc(C(CC(=O)Nc2ccc(C)c(C)c2)N2Cc3ccccc3C2=O)cc1OC` (stereo unspecified), the survival was 66%. With `COc1ccc(CNS(=O)(=O)c2cc3c(cc2C)n(C)c(=O)c(=O)n3C)cc1` the figure was 77%. On to `Cc1ccc(-n2nc(-c3ccccc3)c3cnc4cc5c(cc4c32)OCO5)cc1C`, for which the survival is 110%.

With `O=C(c1cc2c(=O)oc3ccccc3c2s1)N1CCN(c2cccc(Cl)c2)CC1`, the survival was 145%. With `COc1ccc(CCNC(=O)c2ccc3c(c2)N(Cc2cccc(C)c2)C(=O)c2ccccc2S3(=O)=O)cc1OC` the figure was 101%; with `CCOC(=O)c1c(C)oc2nc(C)nc(Nc3ccc(CC)cc3)c12`, 115%; with `CCOc1ccccc1CNS(=O)(=O)c1ccc2[nH]c(=O)ccc2c1`, 71%. With `COc1cc(OC)c(NC(=O)CCCn2nc(C)c3c(C)n(-c4ccccc4)nc3c2=O)cc1Cl` the figure was 0% (active); with `O=S(=O)(Nc1ccc(O)c(Sc2nc3ccccc3s2)c1)c1cc(Cl)ccc1Cl`, 0% (active).

With `COc1ccc(OC)c(S(=O)(=O)Nc2cc3c(C(C)=O)c(C)oc3c3ccccc23)c1`, the survival is 69%. Take `C=C(C)Cn1c(SCC(=O)c2ccccc2)nc2sc3c(c2c1=O)CCCC3`: the survival was 84%. With `CC(C)Oc1ccc(CNC(=O)c2ccc(NC(=O)N3CCSc4ncccc43)cc2)cc1` the figure was 1% (active); with `Cc1ccccc1C(=O)Nc1ccccc1-c1nc(-c2ccccc2)no1`, 95%; with `COc1ccccc1C(=O)CC1(O)C(=O)N(CC(N)=O)c2ccccc21` (stereo unspecified), 65%. Take `CCc1ccc(-c2[nH]c3c(c2-c2c(-n4cccc4)n(C)c(=O)n(C)c2=O)c(=O)n(C)c(=O)n3C)cc1`: the survival was 105%. With `COC(=O)c1ccc(CSc2nc3c([nH]c4ccccc43)c(=O)n2-c2ccc(Cl)cc2)o1` the figure was 121%; with `O=C(Nc1sc2c(c1C(=O)Nc1cccc(Cl)c1)CCCC2)c1cccs1`, 140%; with `O=C(c1cnc2cc(-c3ccccc3)nn2c1)c1cc([N+](=O)[O-])ccc1O`, 19% (active). Then `Cc1oc(-c2ccc(C(=O)NCCCOC(C)C)cc2)nc1CS(=O)(=O)c1ccccc1`, with -6% (active); and `Fc1cccc(-c2nnn3c2nc(NC2CCCCC2)c2ccccc23)c1`, with 85%. Then `Cc1cc(C)c(NC(=O)CN2c3ccccc3S(=O)(=O)c3ccccc32)c(C)c1`, with 124%; and `COC(=O)c1c(NC(=O)/C(C#N)=C/c2ccccc2)sc2c1C(C(=O)OC)CC2` (stereo unspecified), with 82%; and `CC(C)CNc1nc(NC(C)(C)C)nc(Oc2ccc(=O)n(-c3ccccc3)n2)n1`, with 84%. On to `CNS(=O)(=O)c1ccccc1C(=O)N/N=C/c1ccc(OC)c(OC)c1`, for which the survival was 102%. With `Cc1cc(S(=O)(=O)Nc2cc3c(cc2N2CCOCC2)n(C)c(=O)n3C)ccc1F` the figure was 82%; with `Cc1ccc(Cc2c(C)nc3c(-c4ccccc4)c(C)[nH]n3c2=O)cc1`, -11% (active); with `O=C(CSc1nnc(-c2ccc(Cl)cc2)c(-c2ccc(Cl)cc2)n1)NC1CCCC1`, 65%. Regarding `N#Cc1ccccc1CSc1nnc(-c2ccc(Br)cc2)o1`, the survival was 73%. Then `CCOC(=O)c1cnc2c(C)c(Cl)ccc2c1Nc1ccc(N2CCOCC2)cc1`, with 60%; and `CCc1ccccc1NC(=O)C(C)n1c(=O)cc(C)c2c(C)nn(-c3ccccc3)c21` (stereo unspecified), with 72%. Then `CCOC(=O)c1ccc(N2CCN(c3ccc(F)cc3)CC2)c(NC(=O)Nc2cccc(OC)c2)c1`, with 67%; and `CCc1ccc(C(=O)CC2(O)C(=O)N(C(C)C)c3ccccc32)cc1` (stereo unspecified), with 111%. Turning to `Cc1ccccc1OCC(=O)Nc1sc2c(c1C(=O)OC(C)C)CCCC2`, the survival is 69%. Consider `Cc1ccc(OCCCn2c(CCNC(=O)C3CCCCC3)nc3ccccc32)c(C)c1`, for which the survival was 95%. With `Oc1ccc(Nc2nc3ccccc3n3cnnc23)cc1` the figure was 78%. With `O=C(O)c1ccc(NCc2nc3ccccc3n2CCOc2ccccc2Cl)cc1` the figure was 88%; with `CCCCN(C)CC(O)Cn1cc(/C=C/C(=O)c2ccc(C)cc2)c2ccccc21` (stereo unspecified), 15% (active); with `Cc1ccc(C(C)C)c(OCCCn2c(=O)oc3ccccc32)c1`, -2% (active). Regarding `Cc1nnc(N2C(=O)c3oc4ccccc4c(=O)c3C2c2ccc(C(C)(C)C)cc2)s1` (stereo unspecified), the survival was 129%. Then `O=C(Nc1ccccc1C(=O)OCc1cc(=O)n2c3c(sc2n1)CCCC3)c1ccc(Cl)cc1`, with -3% (active). On to `CCc1nn2c(=O)cc(COC(=O)c3cccc(NC(=O)COc4ccccc4F)c3)nc2s1`, for which the survival is 124%.

As to `CCOc1ccc(-c2ncnn2-c2sc3c(c2C#N)CCCCC3)cc1`, the survival was 3% (active). Then `O=C(c1cccn1-c1nnc(N2CCCC2)s1)N1CCN(c2ccccc2)CC1`, with 19%; and `Cc1cn2c(=O)cc(COC(=O)c3cccc(NC(=O)COc4ccccc4Cl)c3)nc2s1`, with 124%; and `Cc1ccc(-c2nc3cc(Cl)ccc3o2)cc1NC(=O)c1cc2ccccc2o1`, with 72%.

Regarding `O=[N+]([O-])c1cc(-c2nc(-c3ccccn3)no2)ccc1NCc1ccccc1`, the survival is 73%.

On to `CCCCN(CC)CCNc1ncnc2onc(-c3ccc(Cl)cc3)c12`, for which the survival is 82%. With `CCCc1cc(=O)oc2cc(C)c3c(-c4cccc(OC)c4)coc3c12` the figure was 74%; with `Cc1ccc(CNC(=O)C(C)n2ccc3cc(S(=O)(=O)N4CCCC4)ccc32)cc1` (stereo unspecified), 66%. Turning to `CC(=O)N1c2ccc(S(=O)(=O)N3CCCCCC3)cc2CC1C(=O)NCc1ccccc1F` (stereo unspecified), the survival is 131%. Regarding `Cc1ccccc1NCc1nc2ccccc2n1CCOc1ccccc1`, the survival is -20% (active). For the compound `CCc1ccccc1NC(=O)CC(c1ccc(F)cc1)N1Cc2ccccc2C1=O` (stereo unspecified), the survival was 121%. Then `CCOc1ccc(-c2nn(-c3ccc(F)cc3)c3c2cnc2ccc(F)cc23)cc1`, with 86%. With `CCn1ccc2c(OCC(=O)NCc3ccccc3)cccc2c1=O` the figure was 66%; with `O=C(CN1C(=O)C2(SCC(=O)N2c2ccccc2)c2ccccc21)NCc1ccccc1Cl` (stereo unspecified), 97%. With `Cc1ccc(-n2ncc(C(=O)NCCN3CCCC3)c2C2CCN(C(=O)OC(C)(C)C)CC2)cc1` the figure was 153%.

On to `O=C(NCCc1ccccc1Cl)c1cc2ccccn2n1`, for which the survival is 140%. With `O=C(NCCc1ccc(Cl)cc1)c1cc2c(s1)-c1ccccc1OC2` the figure was 105%; with `O=C(CSCc1cc(=O)c2ccccc2[nH]1)Nc1cccc(C(F)(F)F)c1`, 124%; with `COc1ccc2cc(CNc3ccc(C)cc3)c(=O)n(CC(=O)Nc3cccc(Cl)c3C)c2c1`, 73%. With `CC1(c2ccc(Cl)cc2)CC(C)(C)N(C(=O)c2ccccc2)c2ccccc21` (stereo unspecified) the figure was -11% (active); with `O=C(NCCc1ccccc1)C1COc2ccccc2C1` (stereo unspecified), 10% (active); with `O=C(CCn1c(=O)c2cccn2c2cccnc21)NCc1ccccc1Br`, 93%. Then `Cc1nc(-c2ccc(S(=O)(=O)NCc3ccc(F)cc3)cc2)co1`, with 68%; and `Cc1[nH]c2ccccc2c1SCCNC(=O)c1ccc(F)cc1`, with 64%; and `CCN(c1ccccc1)S(C)(=O)=O`, with 101%.

As to `CCC(=O)N1c2ccc(S(=O)(=O)CCC(=O)Nc3ccc(Br)c(C)c3)cc2CC1C` (stereo unspecified), the survival was 87%.

For the compound `COc1ccc(-c2cn3cccnc3n2)cc1NC(=O)c1ccccc1C(F)(F)F`, the survival was 69%.
